# Literature values in PubChem BioAssay AID977610.
# Hit rate of the full screen: of about 3,600 compounds, about 3,600 (100%) were called active. No cut-off is given here; in the data, nearly all actives have Ki up to about 18000 µM. So high a share suggests a set chosen from earlier hits. This is one part of the list. Square brackets hold non-standard residues; d marks the D form. Peptide text beside a SMILES is read from it. Orn(CH(NH2)2) = NC(N)NCCC[C@H](N)C(=O)O
# Test: PubChem AID 977610
# Settings: PDB protein-ligand complexes, literature Ki
smiles,measurement,setting,value
COc1ccc([C@H]2[C@H](O)[C@H](O)[C@H](C)N2C)cc1,Ki,"protein: alpha-L-fucosidase, PDB entry 4jfs",5.4 µM (active)
COc1ccc([C@@H]2N[C@@H](C)[C@@H](O)[C@H]2O)cc1,Ki,"protein: alpha-L-fucosidase, PDB entry 4jft",3.5 µM (active)
NC(N=O)NCC[C@H](N)C(=O)O (stereo partly drawn),Ki,"protein: Arginase, PDB entry 4iu1",50 µM (active)
COC(=O)CC[C@H](C[C@H](N)C(=O)O)C(=O)O,Ki,"protein: Glutamate receptor ionotropic, kainate 3 GluK3 LBD, PDB entry 4nwc",1.74 µM (active)
CNC(=O)CC[C@H](C[C@H](N)C(=O)O)C(=O)O,Ki,"protein: Glutamate receptor ionotropic, kainate 3 GluK3 LBD, PDB entry 4nwd",3.96 µM (active)
CCCCCCCCCCCCCCCCCCCC(=O)NCCO,Ki,"protein: FATTY ACID-BINDING PROTEIN, EPIDERMAL, PDB entry 4azp",1.26 µM (active)
CCC(CC)[C@H](NC(C)=O)[C@@H]1[C@H](O)[C@@H](C(=O)O)C[C@H]1NC(N)N,Ki,"protein: Human Sialidase Neu2, PDB entry 2f10",330 µM (active)
OCc1ccc2c(c1)OCCO2,Ki,"protein: PDE10A2, PDB entry 4lm2",940 µM (active)
CC(=O)c1ccc2c(c1)OCCO2,Ki,"protein: PDE10A2, PDB entry 4lm3",1200 µM (active)
CCCCCCCC/C=C\CCCCCCC[C@H](O)c1nnc(-c2ccccn2)o1,Ki,"protein: Humanized Variant of Fatty Acid Amide Hydrolase (L192F, F194Y, A377T, S435N, I491V, V495M), PDB entry 3k84",0.003 µM (active)
Cc1ccnc(N)c1[N+](=O)[O-],Ki,"protein: PDE10A2, PDB entry 4mrz",300 µM (active)
O=C(O)C(O)C(=O)O,Ki,"protein: Mandelate racemase, PDB entry 4m6u",1800 µM (active)
Nc1c(CC(=O)O)cccc1C(=O)c1ccc(Br)cc1,Ki,"protein: E. coli sliding clamp, DNA polymerase III subunit beta, PDB entry 4mjq",193 µM (active)
CC(C)[C@H](NC(=O)[C@H](C)NC(=O)[C@H](Cc1ccccc1)NC(=O)[C@H](CO)NC(=O)[C@H](CCCNC(N)N)NC(=O)[C@@H]1CCCN1)C(=O)O (H-P[Orn(CH(NH2)2)]SFAV-OH),Ki,"protein: LSD1-CoREST complex, PDB entry 3zmz",18 µM (active)
C[C@H](NC(=O)[C@H](C)NC(=O)[C@H](Cc1ccccc1)NC(=O)[C@H](CO)NC(=O)[C@H](CCCNC(N)N)NC(=O)[C@@H]1CCCN1)C(=O)O (H-P[Orn(CH(NH2)2)]SFAA-OH),Ki,"protein: LSD1-CoREST complex, PDB entry 3zn0",10.7 µM (active)
CC(C)C[C@H](NC(=O)[C@H](CCCNC(N)N)NC(=O)[C@@H]1CCCN1)C(=O)N[C@@H](Cc1ccc(O)cc1)C(=O)N[C@@H](CC(C)C)C(=O)N[C@H](C(=O)O)C(C)C (H-P[Orn(CH(NH2)2)]LYLV-OH),Ki,"protein: LSD1-CoREST complex, PDB entry 3zn1",29.1 µM (active)
CC(C)C[C@H](NC(=O)[C@H](Cc1ccccc1)NC(=O)[C@H](CO)NC(=O)[C@H](CCCNC(N)N)NC(=O)[C@@H]1CCCN1)C(=O)N[C@H](C(=O)O)C(C)C (H-P[Orn(CH(NH2)2)]SFLV-OH),Ki,"protein: LSD1-CoREST complex, PDB entry 3zmt",28.4 µM (active)
CCCCCC[C@H]([C@H](C)O)n1cnc2c(N)ncnc21,Ki,"protein: Bos taurus Adenosine deaminase (ADA), PDB entry 2z7g",0.00113 µM (active)
COC(=O)N[C@H](C(=O)NN(CCC[C@@]1(O)Cc2ccc(cc2)C/C=C\CNC(=O)[C@H](C(C)C)NC1=O)Cc1ccc([C@H]2C=CCS2)cc1)C(C)(C)C,Ki,"protein: HIV-1 protease, PDB entry 4cpx",0.017 µM (active)
COC(=O)N[C@H](C(=O)NN(CCC[C@@]1(O)Cc2ccc(cc2)C/C=C\CNC(=O)[C@H](C(C)C)NC1=O)Cc1ccc(-c2cccnc2)cc1)C(C)(C)C,Ki,"protein: HIV-1 protease, PDB entry 4cpt",0.02 µM (active)
COC(=O)N[C@H](C(=O)NN(CCC[C@@]1(O)Cc2ccc(cc2)C/C=C\CNC(=O)[C@H](C(C)C)NC1=O)Cc1ccc(-c2ccncc2)cc1)C(C)(C)C,Ki,"protein: HIV-1 protease, PDB entry 4cps",0.0054 µM (active)
CC(C)c1ccc(CCC(=O)N[C@@H]2O[C@H](CO)[C@@H](O)[C@H](O)[C@H]2O)cc1,Ki,"protein: Glycogen phosphorylase, muscle form, PDB entry 4mic",4.98 µM (active)
Cc1ccc(C(=O)NC(=O)N[C@@H]2O[C@H](CO)[C@@H](O)[C@H](O)[C@H]2O)cc1,Ki,"protein: Oryctolagus cuniculus Glycogen Phosphorylase, PDB entry 2qlm",2.3 µM (active)
O=C(CCc1ccc(-c2ccccc2)cc1)N[C@@H]1O[C@H](CO)[C@@H](O)[C@H](O)[C@H]1O,Ki,"protein: Glycogen phosphorylase, muscle form, PDB entry 4mhs",5.14 µM (active)
CC(C)c1ccc(C[C@@H](C)C(=O)N[C@@H]2O[C@H](CO)[C@@H](O)[C@H](O)[C@H]2O)cc1,Ki,"protein: Glycogen phosphorylase, muscle form, PDB entry 4mi3",75.3 µM (active)
CC[B]O,Ki,"protein: pure Acyl-homoserine lactone acylase PvdQ, PDB entry 4wks",2000 µM (active)
Cc1nn(C)cc1-c1ccn[nH]1,Ki,"protein: Catechol O-methyltransferase COMT, PDB entry 4p58",25 µM (active)
CC(C)S[C@@H]1O[C@H](CO)[C@H](O)[C@H](O)[C@H]1O,Ki,"protein: Putative lipoprotein BT2192, PDB entry 4oue",500 µM (active)
NCC1CCC(C(=O)N[C@@H](Cc2ccccc2)c2ncc(-c3ccc(C(N)=O)cc3)[nH]2)CC1 (stereo partly drawn),Ki,"protein: Coagulation factor XI FXIa, PDB entry 4ty6",0.03 µM (active)
NCC1CCC(C(=O)N[C@@H](Cc2ccccc2)c2nc(-c3ccc4c(N)n[nH]c4c3)c(Cl)[nH]2)CC1 (stereo partly drawn),Ki,"protein: Coagulation factor XI FXIa, PDB entry 4ty7",0.0003 µM (active)
N#CCC(=O)N1CCC[C@@H](n2[nH]nc3cnc4nccc4c32)C1,Ki,"protein: Tyrosine-protein kinase JAK1, PDB entry 4i5c",0.0015 µM (active)
O=C(O)C(=O)Nc1ccc(C[C@@H](c2nc3ccccc3o2)S(=O)(=O)Nc2ccc(F)cc2)cc1,Ki,"protein: Tyrosine-protein phosphatase non-receptor type 1, PDB entry 4i8n",35 µM (active)
O=c1[nH]c(=O)n([C@@H]2O[C@H](CO)[C@@H](O)[C@H](O)[C@H]2O)cc1Cl,Ki,"protein: Glycogen phosphorylase, muscle form, PDB entry 3t3e",1.02 µM (active)
O=c1[nH]c(=O)n([C@@H]2O[C@H](CO)[C@@H](O)[C@H](O)[C@H]2O)cc1I,Ki,"protein: Glycogen phosphorylase, muscle form, PDB entry 3t3h",1.94 µM (active)
O=c1[nH]c(=O)n([C@@H]2O[C@H](CO)[C@@H](O)[C@H](O)[C@H]2O)cc1Br,Ki,"protein: Glycogen phosphorylase, muscle form, PDB entry 3t3g",3.27 µM (active)
O=c1[nH]c(=O)n([C@@H]2O[C@H](CO)[C@@H](O)[C@H](O)[C@H]2O)cc1C(F)(F)F,Ki,"protein: Glycogen phosphorylase, muscle form, PDB entry 3t3i",17 µM (active)
OC[C@@H]1[C@@H](O)[C@H](O)[C@@H](O)[C@@H]1NCC1CCCCC1,Ki,"protein: Raucaffricine Glucosidase, PDB entry 3zj6",0.22 µM (active)
COCCCC[C@@H](NOCCN)c1ccc(C(F)(F)F)cc1,Ki,"protein: Transporter(delta13 mutant), PDB entry 4mm9",2.07 µM (active)
O=[N+]([O-])c1ccccc1S[C@@H]1O[C@H](CO)[C@H](O)[C@H](O)[C@H]1O,Ki,"protein: Putative lipoprotein BT2192, PDB entry 4ozo",147 µM (active)
COc1cc2c(c(OC)c1)[C@@H]1[C@H]3CCC[C@@H](C(=O)N1CC2)N3C(=O)C(=O)c1cc(OC)c(OC)c(OC)c1,Ki,"protein: Peptidyl-prolyl cis-trans isomerase FKBP5 (A19T mutation), PDB entry 4jfi",18.1 µM (active)
COc1cc(Cc2cnc(N)nc2N)cc(/C=C/C(=O)N2NCc3ccccc3[C@@H]2CC(C)C)c1OC,Ki,"protein: Dihydrofolate reductase, PDB entry 4elg",0.0069 µM (active)
COc1cc(Cc2cnc(N)nc2N)cc(/C=C/C(=O)N2NCc3ccccc3[C@@H]2c2ccccc2)c1OC,Ki,"protein: Dihydrofolate reductase, PDB entry 4elb",0.005 µM (active)
COc1cc(Cc2cnc(N)nc2N)cc(/C=C/C(=O)N2NCc3ccccc3[C@H]2CC(C)C)c1OC,Ki,"protein: Dihydrofolate reductase, PDB entry 4elh",0.0082 µM (active)
COc1cc(Cc2cnc(N)nc2N)cc(/C=C/C(=O)N2N=Cc3ccccc3[C@@H]2C(C)C)c1OC,Ki,"protein: Dihydrofolate reductase, PDB entry 4ele",0.0132 µM (active)
COc1cc(Cc2cnc(N)nc2N)cc(/C=C/C(=O)N2NCc3ccccc3[C@@H]2CCC(F)(F)F)c1OC,Ki,"protein: Dihydrofolate reductase, PDB entry 4elf",0.0094 µM (active)
CCCCCCCCCCCCCB(O)O,Ki,"protein: Acyl-homoserine lactone acylase PvdQ subunit beta, PDB entry 4m1j",0.0002 µM (active)
Cc1cc(N)ccc1O,Ki,"protein: PDE10A2, PDB entry 4llp",16 µM (active)
O=C(O)c1ccccc1C(=O)NCc1c(Cl)cccc1Sc1ccc(Cl)cc1Cl,Ki,"protein: Dehydrosqualene synthase, PDB entry 3tfp",0.34 µM (active)
